About 83,000 compounds went through this panel and 20% of them were active in at least one assay; those are over-represented in the sample as a whole.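 Step 1: grow cells in 96-well plates. Step 2: add test compound at a single concentration. Step 3: incubate 48 h. Step 4: record percent growth.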 A number with no mark means an inactive call. Active and inactive are the calls of the source.

The assay concerns KM12 colon. Put plainly: NCI-60 one-dose screen, 48 h (100 = growth as untreated, 0 = no growth, -100 = all killed). The settings on record: 10 µM unless noted. How it is done: Growth inhibition of the KM12 human tumor cell line is measured as a screen for anti-cancer activity. Cells are grown in 96 well plates and exposed to the test compound for 48 hours. Compounds are tested at a single concentration, which is 10^-5 M for most compounds. The reported endpoint is percent growth (GI% or GIPRCNT), where numbers from 0 - 100% represent growth inhibition, and numbers from -100% - 0 represent cell death. For example, a value of 40 represents 60% growth inhibition. A value of 0 means no net growth occurred over the course of the experiment. A value of -40 indicates 40% of cells at the beginning of the experiment died by the end of the experiment. A value of -100 means all cells are dead at the end of the experiment.
NCI-60 Human Tumor Cell Lines Screen was performed using the standard one-dose NCI protocol, which is described in more detail at https://dtp.cancer.gov/discovery_development/nci-60/default.htm.
Compounds with GIPRCNT values below 10 were considered active. Activity score was based on GIPRCNT using the following formula: […]
Score is 0 for GIPRCNT values of 100 or above, 50 for GIPRCNT values of 0, and 100 for GIPRCNT values of -100.
Take `O=C1CN2CCC1C/C2=C\c1ccnc2c(Cl)cccc12` (stereo not given): the growth was 101%.
In the case of `COC(=O)c1c2c(c(C)[n+]([O-])c1C)C(=O)C=C(NCc1cccc(OC)c1)C2=O`, the growth was -21.1% (active).
Then `CC(C)(C)[Si](C)(C)OC1[C@@H](CNC(=O)NC(=O)CCl)O[C@@H](n2cnc3c(N)ncnc32)[C@H]1O[Si](C)(C)C(C)(C)C` (stereo not given in full), with -82.4% (active).
On to `COc1cc(Cn2cc(F)c(=O)[nH]c2=O)cc(OC)c1`, for which the growth was 108% [50 µM].
Then `Brc1ccc(SCN(CSc2ccc(Br)cc2)Cc2ccccc2)cc1`, with 43.2%; and `COC(=O)[C@H]1CCCN1C(=O)[C@H]1CCCN1C(=O)[C@@H](Cc1c[nH]c2ccccc12)NC(=S)Nc1cc(C(F)(F)F)cc(C(F)(F)F)c1`, with 37.2%.
With `COc1ccc(C2OCC(C)(C)CO2)cc1OC` the figure was 112%; with `CC1=C(C/C=C(\C)CCC[C@H](C)CCC[C@H](C)CCCC(C)C)C(=O)c2ccccc2C1=O`, 105%; with `CCN(CC)CCCNc1ccc(C)c2sc3ccccc3c(=O)c12`, 33.2%.
With `COc1ccc(Cn2c(Br)c3c(c2-c2cc(OC)c(OC)c(OC)c2)CCc2sc(N)nc2-3)cc1` the figure was 27.2%.
With `COc1ccc(-c2[nH]ncc2Nc2cc(OC)c(OC)c(OC)c2)cc1`, the growth is 32.5%.
With `CN1CCN(c2ccc3nc(-c4ccc5nc(-c6ccc(C(F)(F)F)cc6)[nH]c5c4)[nH]c3c2)CC1` the figure was 49.7%; with `O=S(=O)(/N=C1C=C/C(=N\S(=O)(=O)c2ccccc2)c2ccccc2\1)c1ccccc1`, 101%.
With `O=C(c1ccccc1)C(Br)C(Br)c1cccc([N+](=O)[O-])c1` (stereo not given) the figure was 33.7%; with `COC(=O)/C=C1/CCC2C3CCC4=CC(=O)C(Br)CC4(C)C3C(=O)CC12C` (stereo not given), 81.1%; with `CCOC(=O)c1c(-c2cc(OC)c(OC)c(OC)c2)csc1N`, 64.2%.
Take `c1ccc2c(c1)oc1cc3c(cc12)nnc1cccn13`: the growth was 99.8%.
For the compound `C[C@]1(CO)C[C@@H](O)C[C@]2(C)[C@@H]1CC[C@@]13C[C@@H]4[C@@H](C[C@H]12)[C@]4(C)C3`, the growth was 109%.
With `O=C(O)c1ccccc1Oc1cc(-c2ccco2)nc(OCCBr)n1` the figure was 95.6%; with `Cc1ccccc1-n1nnc(C(=O)Nc2nc(-c3ccccc3)c(-c3ccccc3)s2)c1C`, 81.4% [50 µM].
Then `COC(=O)c1c2c(c(C)[n+]([O-])c1C)C(=O)C=C(NCc1cccc(Cl)c1)C2=O`, with 0.497% (active); and `O=C1/C(=C/c2ccccc2F)CNC/C1=C\c1ccccc1F`, with -80.1% (active); and `CCCCCCCC/C=C\CCCCCCCCOc1cccc(CC(=O)NCC[N+]2(C)CCCC2)c1`, with 69.2%.
For `CN1CCN(C)c2cncc(Br)c2C1=O`, the growth was 105%.
With `CON=C1C[C@]2(C[C@@H]3C[C@@H](C/C=C(\C)C[C@@H](C)/C=C/C=C4\CO[C@@H]5[C@H](O)C(C)=C[C@@H](C(=O)O3)[C@]45O)O2)O[C@H](/C(C)=C/C(C)C)[C@H]1C` the figure was 33.4%; with `COCCOC1=C(Cl)C(=O)c2ccccc2C1=O`, -41.7% (active).
For the compound `COc1ccc(OC)c(/C=C2\Oc3cc(O)ccc3C2=O)c1`, the growth is 108%.
With `CC(=O)OC[C@H](O)[C@@]1(O)CC[C@H]2[C@@H]3CCC4=CC(=O)CC[C@]4(C)[C@H]3[C@@H](O)C[C@@]21C` the figure was 105%; with `Cc1ccc(S(=O)(=O)c2ccc3[nH]c(=O)[nH]c(=O)c3c2)cc1`, 106%.
With `Fc1ccccc1Nc1ccc2nnc(-c3ccncc3)n2n1` the figure was 112%.
With `Cc1oc2c(c1C(=O)N1CC[C@@H](N)C1)C(=O)c1c(c(O)c3ccccc3c1O)C2=O` the figure was 15.7%.
For the compound `O=S(=O)(Nc1ccc(Cl)c(Cl)c1)c1ccc(-c2cnc(C3CC3)o2)cc1`, the growth is 20%.
On to `Cc1nc2cc(Nc3nc(Cl)nc(Nc4ccc(F)cc4)n3)ccc2n1Cc1ccccc1`, for which the growth was 69.2%.
For the compound `COc1cc(/C=N/NC(=O)c2cnn3c2NC(c2ccccc2)C3)ccc1OC1CCCC1` (stereo not given), the growth was 18.1%.
With `COc1ccc2nc(-n3nc(C)cc3C)c(-n3nc(C)cc3C)nc2c1` the figure was 116%; with `O=C1Nc2ccc(Cl)cc2/C1=N/N=C(c1ccccc1)c1ccccc1`, 93.4%; with `COc1ccccc1-n1c(SCc2cc(OC)c(OC)c(OC)c2)nc2ccc(Cl)cc2c1=O`, 16.4%.
Then `O=C(Nc1nc2ccccc2[nH]1)C(=O)Nc1nc2ccccc2[nH]1`, with 101%; and `O=c1c2c(=NCCN3CCCC3)cc3c(=O)n(CCCN4CCOCC4)c(=O)c4ccc(c(O)n1CCCN1CCOCC1)c2c4-3`, with -20.9% (active).
For `COc1cc(CNCCN2C(=O)c3ccc4c5c(ccc(c35)C2=O)C(=O)N(CCNCc2cc(OC)c(OC)c(OC)c2)C4=O)cc(OC)c1OC`, the growth is -92.5% (active).

The values above are taken from PubChem BioAssay (NCI).
